These results are taken from PubChem BioAssay AID624305 (National Center for Advancing Translational Sciences (NCATS), 2012).

The structures appear in SMILES notation. Results filed as inconclusive are left out. Values without a mark were called inactive. Active and inactive are the calls of the source. Calls follow the shape of the dose curve; as a rule, active = well fitted activation curve with a large enough effect; inconclusive = small, poorly fitted or top-dose-only effect; inactive = no such curve, though single readings can be large or run the other way.
Potency is read from the fitted curve at half-maximal effect.

The experiment can be described thus: qHTS assay for re-activators of p53 using a Luc reporter: Hit Validation. Also: nearly all actives have a fitted effect of over 75% in size. As to activation: 0% is about no effect. The conditions noted are these: p53-responsive luciferase reporter cells, luminescence, H1299 line expressing heat-sensitive Ala138Val p53; series mostly up to 46.1 µM. In outline:
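Hit confirmation with a 1:5 dilution series, at 37 deg C for 24 hrs, in H1299 cells co-expressing temperature-sensitive p53-A138V and p53-responsive luciferase. Nocodazole served as control; luminescence read after 10 min with detection reagent.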
For orientation: qHTS replaces the single test concentration by a dilution series.
As for `CC(C)C(=O)Nc1ccc(-c2nc3cccnc3o2)cc1`, the Potency is 366 nM (active).

`CC(=O)OCC(=O)Nc1ccc(N=Nc2ccccc2)cc1`: the Potency was 651 nM (active).

As for `COc1cc(NC(=O)CN2CCCCC2)c(C)cc1[N+](=O)[O-]`, the activation is 9.16% [at 9.22 µM]. As to `COc1ccc(-n2cc(-c3ccccc3)[nH]c2=S)cc1`, the Potency is 11600 nM (active). As for `CCCN1CCC(NC(=O)Cc2ccc(C)cc2)CC1`, the Potency result is “inactive”. As for `Cc1cs/c(=N\N=C\c2ccc(O)cc2)n1Cc1ccco1`, the Potency result was “inactive”. With `CCOC(=O)c1c(C)[nH]c(C(=O)OCCOc2ccccc2C)c1C`, the Potency was 1300 nM (active).

For the compound `N#Cc1cc2c(nc1SCC(=O)Nc1nccs1)CCCCC2`, the Potency was 206 nM (active). In the case of `C(=N\Nc1nc2ccccc2s1)/c1ccc2c(c1)OCO2`, the Potency was 2590 nM (active). Regarding `O=C(COc1ccccc1Cl)Nc1ccc(Cl)cn1`, the Potency was 20600 nM (active). Turning to `Cc1ccc(S(=O)(=O)NCCOc2nc(N(C)C)nc(N3CCOCC3)n2)cc1`, the Potency entry was “inactive”. For `CCN(CC)C(=O)CSc1ncnc2c(-c3cccs3)nsc12`, the Potency entry is “inactive”.

Consider `Cc1csc(NC(=O)/C=C/c2ccco2)n1`, for which the Potency is 10300 nM (active). As to `O=C(c1ccccc1)n1c(=S)nc2ccccn21`, the Potency was 164 nM (active). For `CC(Cc1ccccc1)NC(=O)c1ccc([N+](=O)[O-])cc1` (stereo not drawn), the Potency is 2590 nM (active). Take `c1ccc(-c2cn3c(n2)-c2ccccc2C3)cc1`: the Potency is 206 nM (active). Still for that read-out and setting: the same measure for `C=CCNC(=S)N/N=C(\C)c1ccccn1`: 6510 nM (active); for `O=C(/C=C/c1ccco1)Nc1ccccn1`: 2310 nM (active). On to `O=C(NCc1ccc(-c2nc3ccccc3s2)cc1)c1cc2ccccc2o1`, for which the Potency result is “inactive”. Regarding `COc1ccc(C2/C(=C(/O)c3ccc(C)cc3)C(=O)C(=O)N2CCCN2CCOCC2)cc1` (stereo not drawn), the Potency result was “inactive”. Regarding `COc1ccc(CCC(C)NCC(C)c2ccccc2)cc1` (stereo not drawn), the Potency entry was “inactive”. Consider `C/C(=N\NC(=O)c1ccccc1)c1ccc(NC(=O)c2cccs2)cc1`, for which the Potency entry was “inactive”. Consider `O=C1CCCC(O)=C1N=Nc1ccc2c(c1)OCO2`, for which the Potency is 23100 nM (active). `CCN1CCc2c(sc(NC(=O)c3ccc(S(=O)(=O)N4CCCC4)cc3)c2C(=O)NC)C1`: the Potency result was “inactive”. For `Cc1ccc(C2C(C#N)=C(N)Oc3cc4c(cc32)OCO4)cc1` (stereo not drawn), the Potency entry was “inactive”. Take `O=C(Nc1ccc(Cl)cc1C(F)(F)F)c1ccccc1`: the Potency entry is “inactive”. For `CCc1nnc(NC(=O)CCC(=O)Nc2ccccc2)s1`, the Potency result was “inactive”.

As for `Cc1nc(SCC(=O)Nc2nccs2)c(C#N)c(C)c1C`, the Potency is 651 nM (active). Take `c1ccc(-c2cc3cc4c(cc3cn2)OCO4)cc1`: the Potency is 11600 nM (active). As to `CCOCCCNc1nc2c([nH]1)c(=O)n(C)c(=O)n2C`, the Potency result was “inactive”.

In the case of `O=C(Nc1ccc(NC(=O)C2CCCCC2)cn1)c1ccco1`, the Potency is 2590 nM (active). As for `c1nc(C2CCCCC2)cc2cc3c(cc12)OCO3`, the Potency was 6510 nM (active). Take `COc1cc(C(C)=O)ccc1Oc1ncnc2c1cnn2-c1ccc(F)cc1`: the Potency entry was “inactive”.

As for `Cc1nonc1NCn1nnc2ccccc21`, the activation was 7.94% [at 9.22 µM].

On to `COc1cccc(NC(=O)CCN2CCOCC2)c1`, for which the Potency entry is “inactive”. On to `COC(=O)c1sccc1N/N=C/c1cccc(OC)c1O`, for which the Potency is 146 nM (active). Take `COc1cc(C(=O)NCCc2cn3ccc(C)cc3n2)cc(OC)c1OC`: the activation was 13.6% [at 9.22 µM]. For the compound `O=C1CC(c2ccc3c(c2)OCCO3)Oc2ccc([N+](=O)[O-])cc21` (stereo not drawn), the Potency was 2590 nM (active).
